HEK cytotox: HEK 293 cell cytotoxicity. actives 6.6% (n = 94,000). AID 1345083. Potency, µM (highest dose often 115 µM), hits mostly inhibitors. HEK 293 viability, ATP luminescence (CellTiter-Glo), 48-72 h; also: nearly all actives have a fitted effect of over 60% in size
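HEK 293 cells seeded at 250 cells/well were exposed to compound for 48 or 72 hr at 37 degree Celsius. Viability taken as ATP content by CellTiter-Glo luminescence.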
Luciferase inh: blocks purified firefly luciferase enzyme activity | purified P. pyralis luciferase, luminescence, biochemical | Potency, µM (highest dose often 115 µM), actives largely listed as inhibitors | actives 2.5% (n = 76,000); also: nearly all actives have a fitted effect of over 65% in size
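Luminescence read by CCD imager after adding enzyme (10nM final) to wells holding compound, titrated in qHTS. Substrates 10uM each D-luciferin and ATP; buffer 50mM Tris acetate pH 7.5, 10mM Mg acetate, Tween-20, BSA.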
SNCA expr inh: SNCA gene expression inhibition. HEK-293 SNCA-luciferase knock-in, luminescence, 24 h. Potency, µM (doses to about 57.2 µM), actives largely listed as inhibitors. actives 0.17% (n = 140,000). AID 1671194; also: nearly all actives have a fitted effect of over 45% in size
NIH3T3 tox: NIH 3T3 cell cytotoxicity; AID 1345082; Potency, µM (doses to about 96.7 µM), most hits filed as inhibitors; actives 4.3% (n = 94,000); NIH 3T3 viability, CellTiter-Glo ATP luminescence, 48-72 h; also: nearly all actives have a fitted effect of over 55% in size
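First NIH 3T3 cells are plated at 400 cells/well; next compound is pinned in; then plates incubate 48 or 72 hr at 37 °C; finally CellTiter-Glo is added and luminescence read after 10 min.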
NPR1 antag: antagonists of human natriuretic peptide receptor Npr1; P16066; actives 1.6% (n = 76,000); AID 1347048; Potency, µM (titrated, usually from 46.3 µM), usual class: inhibitors; HEK293 hNpr1 GloSensor cGMP, ANP-stimulated luminescence; calls by dose curve; also: nearly all actives have a fitted effect of over 60% in size
Target sequence (P16066 whole entry, looked up): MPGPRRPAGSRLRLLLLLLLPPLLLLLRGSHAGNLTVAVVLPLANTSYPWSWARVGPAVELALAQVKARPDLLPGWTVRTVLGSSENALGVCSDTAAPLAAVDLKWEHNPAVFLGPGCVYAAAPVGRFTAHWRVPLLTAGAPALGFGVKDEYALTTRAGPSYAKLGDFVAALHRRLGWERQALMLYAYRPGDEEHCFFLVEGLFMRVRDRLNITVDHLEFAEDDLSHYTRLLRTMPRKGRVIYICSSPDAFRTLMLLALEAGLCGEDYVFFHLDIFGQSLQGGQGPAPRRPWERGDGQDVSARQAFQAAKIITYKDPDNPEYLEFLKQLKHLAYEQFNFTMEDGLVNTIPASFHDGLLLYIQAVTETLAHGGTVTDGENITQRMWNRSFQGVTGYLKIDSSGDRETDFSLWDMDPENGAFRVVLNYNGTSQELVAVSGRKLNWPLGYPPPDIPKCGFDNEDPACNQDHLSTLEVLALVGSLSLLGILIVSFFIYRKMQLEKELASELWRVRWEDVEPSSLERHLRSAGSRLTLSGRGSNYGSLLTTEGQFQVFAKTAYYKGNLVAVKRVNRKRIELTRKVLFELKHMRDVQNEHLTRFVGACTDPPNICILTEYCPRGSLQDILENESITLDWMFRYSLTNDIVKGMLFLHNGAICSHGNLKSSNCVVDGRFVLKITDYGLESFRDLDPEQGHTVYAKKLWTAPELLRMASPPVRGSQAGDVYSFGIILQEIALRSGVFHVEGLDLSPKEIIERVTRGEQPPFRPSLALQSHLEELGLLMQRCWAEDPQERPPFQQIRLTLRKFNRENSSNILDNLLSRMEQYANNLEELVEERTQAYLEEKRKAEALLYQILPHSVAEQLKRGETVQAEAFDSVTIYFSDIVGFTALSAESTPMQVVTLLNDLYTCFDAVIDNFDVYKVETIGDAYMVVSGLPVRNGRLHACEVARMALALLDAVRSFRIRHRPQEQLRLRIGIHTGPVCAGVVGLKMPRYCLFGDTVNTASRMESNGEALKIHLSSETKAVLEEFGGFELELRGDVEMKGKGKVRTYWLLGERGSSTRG
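Compound pre-incubated 30 min at room temperature on GloSensor-loaded HEK293 cells stably carrying hNpr1 and the pGS-40F cGMP biosensor. Stimulation uses hNppA at 0.1 nM final; luminescence is taken at baseline and 20 min post-agonist.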
HEK293 viab: reduces viability of HEK-293 SNCA reporter cells. HEK-293-SNCA-luc viability, GF-AFC fluorescence, 24 h. actives 0.12% (n = 150,000). Potency, µM (doses to about 57.1 µM), usual class: cytotoxic; also: nearly all actives have a fitted effect of over 30% in size
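HEK-293-SNCA-luc cells (1500/well) plated 24 h, then exposed 24 h to a dilution series; GF-AFC added 30 min at 37C, fluorescence 405/540 nm; normalised to medium-only and DMSO wells, Hill fit.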
Of the large screens only hits and unclear results are named; the others gave an inactive call; ! = not active in a repeat. This is a sample that favours compounds with a hit; in the whole collection about 7.4% have one here. Unless noted, calls follow the shape of the dose curve; as a rule, active = well fitted curve in the direction sought with a large enough effect; inconclusive = small, poorly fitted or top-dose-only effect, or another doubt; inactive = no such curve, though single readings can be large; an effect the other way counts as inactive or inconclusive.

OC1(CN2CCN(c3ccc(F)c(Cl)c3)CC2)CCCNC1 (stereo unspecified)	HEK cytotox 79µM, NIH3T3 tox inconclusive
Cc1cc2cc(-c3c(C)noc3C)nc(N(C)CCN(C)C)c2o1	HEK cytotox 100µM, NIH3T3 tox inconclusive
COc1cc(CN(C)C(=O)c2c(C)noc2-c2cccc(F)c2)cc(OC)c1OC	HEK cytotox 45µM, NIH3T3 tox inconclusive
O=C(c1cc(F)ccc1F)N1CC(Oc2cccc(-c3nc(-c4ccccc4)no3)c2)C1	HEK cytotox inconclusive, Luciferase inh inconclusive, NIH3T3 tox inconclusive
CCC(C)NC(=O)C(NC(=O)c1ccccc1F)C1CCN(C(=O)c2ccc(OC)cc2)CC1 (stereo unspecified)	none
Cc1c(-c2ccc(F)cc2)[nH]c2ccc(CNC(=O)c3n[nH]c4c3CCCC4)cc12	HEK cytotox inconclusive, Luciferase inh 16µM, NIH3T3 tox 32µM, NPR1 antag 16µM, HEK293 viab inconclusive
Cc1cc(OC(=O)c2cc(-c3ccc4c(c3)OCCO4)on2)ccc1Cl	none (no result: HEK cytotox, Luciferase inh, NIH3T3 tox, NPR1 antag)
Cc1onc(C(=O)NCc2ccc3[nH]c(-c4ccc(F)cc4)c(C)c3c2)c1CO	HEK cytotox inconclusive, Luciferase inh inconclusive, NIH3T3 tox inconclusive, NPR1 antag inconclusive
O=C(NC1CCCN(c2cc(-c3ccc(Cl)cc3)[nH]n2)C1)c1ccc(Br)o1 (stereo unspecified)	HEK cytotox 45µM, NIH3T3 tox inconclusive, HEK293 viab inconclusive
O=C1N2CCCC2CN1C1CCN(Cc2ccc(OC(F)(F)F)cc2)CC1 (stereo unspecified)	HEK cytotox 39.8µM, NIH3T3 tox inconclusive, NPR1 antag inconclusive
Cc1ccc(NC(=O)N2CCc3c(C(=O)NC(C)c4cccnc4)cccc32)cc1 (stereo unspecified)	HEK cytotox inconclusive, Luciferase inh 0.4µM, SNCA expr inh 4µM, NIH3T3 tox inconclusive, NPR1 antag 4.5µM
Cc1ncc2n1C(=O)N(C1CCN(Cc3ccc(C(F)(F)F)cc3)CC1)C2	HEK cytotox 35µM!, NIH3T3 tox inconclusive, NPR1 antag inconclusive
O=C(Nc1ccccc1)NC1CCN(Cc2cccc(-c3cccs3)c2)CC1	HEK cytotox 20µM!, SNCA expr inh inconclusive, NIH3T3 tox 14µM (no result: Luciferase inh, NPR1 antag)
O=C1CN(Cc2ccc(-c3cnc4c(OCc5ccccc5)nccn34)cc2)CCN1	HEK cytotox inconclusive, Luciferase inh inconclusive, NIH3T3 tox inconclusive, NPR1 antag inconclusive
Cn1ccc2c(C(=O)NCCc3cnc[nH]3)nc(-c3cccc(C(F)(F)F)c3)cc21	HEK cytotox 39.8µM, SNCA expr inh inconclusive, NIH3T3 tox 35.5µM, HEK293 viab inconclusive
O=C(Nc1cccnc1)c1nc2c(o1)CCN(CCCc1ccccc1)CC2	HEK cytotox inconclusive, NIH3T3 tox inconclusive
Cn1ccc2c(C(=O)NCCc3cnc[nH]3)nc(-c3cccc(CO)c3)cc21	HEK cytotox inconclusive, NIH3T3 tox inconclusive
O=C(NC1CCN(c2cc(-c3ccc(Cl)cc3)[nH]n2)C1)c1ccc(Br)o1 (stereo unspecified)	HEK cytotox 35µM, NIH3T3 tox inconclusive
Cc1nnc(-c2cc(-c3ccc(CO)cc3)ccn2)n1CCc1ccccc1	HEK cytotox inconclusive, SNCA expr inh inconclusive
COc1ccc2c(C)c(C(=O)N(C)Cc3csc(C(C)C)n3)oc2c1	HEK cytotox 45µM, NIH3T3 tox inconclusive
O=C(c1ccccc1)N1CCC2(CC1)N=C(c1cccc(Br)c1)NO2	HEK cytotox inconclusive, NIH3T3 tox inconclusive
COC(=O)COc1cccn2c(=O)c(-c3cc(C)n(-c4ccc(Cl)c(Cl)c4)n3)c(C)nc12	none
O=C(C1CCOCC1)N1CC(Oc2cccc(-c3nc(-c4ccccc4)no3)c2)C1	HEK cytotox inconclusive, Luciferase inh 18µM, NIH3T3 tox inconclusive
Clc1cc(NCC2CCCCCC2)n2nccc2n1	HEK cytotox inconclusive, NIH3T3 tox 31.6µM, HEK293 viab inconclusive
Cc1cc(C)c(S(=O)(=O)N2CCCC(Cn3cc(CO)nn3)C2)c(C)c1 (stereo unspecified)	none
COc1ccc(OC)c(CN2CCCn3nc(C)c(-c4cnccc4C)c32)c1	HEK cytotox inconclusive, NIH3T3 tox 89µM
COCC(=O)NC1CCN(Cc2cccc(-c3ccccc3OC)c2)CC1	none (no result: Luciferase inh, NPR1 antag)
COc1cccc(CN2C[C@@H](F)[C@@H](OCc3nc4ncccc4[nH]3)C2)c1	HEK cytotox inconclusive, NIH3T3 tox inconclusive
O=C1c2cnc(-c3cc4ccccc4o3)nc2OCCN1c1ccccc1	Luciferase inh 0.01µM, SNCA expr inh inconclusive, NPR1 antag 0.28µM
O=C(NCCc1ccc(Cl)cc1)c1nc2cccnc2n(Cc2ccccc2)c1=O	HEK cytotox 89.1µM, NIH3T3 tox inconclusive (no result: Luciferase inh, NPR1 antag)
CC(NC(=O)c1cccc2c1CCN2C(=O)Nc1ccc(F)cc1)c1ccccn1 (stereo unspecified)	HEK cytotox inconclusive, Luciferase inh 0.79µM, NIH3T3 tox inconclusive, NPR1 antag 11µM
Fc1ccc2nc(CO[C@H]3CN(Cc4ccc5ccccc5n4)C[C@H]3F)[nH]c2c1	HEK cytotox 89µM, Luciferase inh inconclusive, NIH3T3 tox inconclusive, NPR1 antag inconclusive
O=C(N1CCC(c2nc(-c3ccccc3)no2)C1)C1(c2ccccc2)CC1 (stereo unspecified)	HEK cytotox inconclusive, NIH3T3 tox inconclusive, NPR1 antag inconclusive
Cc1ccccc1C(=O)N1CCN(c2ccc3nnc(C)n3n2)CC1	none (no result: Luciferase inh, SNCA expr inh, NPR1 antag, HEK293 viab)
Cc1ccc([S+](=O)([O-])N2CCCC(C(=O)N3CCC(c4nc5ccncc5[nH]4)C3)C2)cc1 (stereo unspecified)	none (no result: Luciferase inh, NPR1 antag)
O=C(CNC(=O)c1ccc(-c2cccc(C(F)(F)F)c2)cc1)NC1CCCC1	HEK cytotox inconclusive, NIH3T3 tox inconclusive (no result: Luciferase inh, NPR1 antag)
